Source: PubChem BioAssay (several laboratories)
TROY NFkB inh: TROY signaling inhibition. Q293 LMP1-TROYcd NF-kB luciferase reporter, 4 h. inhibition, % at 10 µM. 360,000 tested, 0.98% active. AID 1347056;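 active = compounds whose plate-normalised and pattern-corrected inhibition of the luciferase reporter signal at the single screening dose is 50% or more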
PPC-1+TRAIL kill: PPC-1 cancer cell killing with TRAIL present | 220,000 tested, 0.41% active | PPC-1 cells + TRAIL, ATPLite viability luminescence | cell killing (% activity), % at 4 µM or 5 µM;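 active = cell killing above 50% in the first pass at 4 µM, then a duplicate retest at 5 µM averaging 50% or more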;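 note: plate controls were cells with TRAIL plus DMSO for no effect and medium-only wells lacking cells for full effect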
C8 TRAIL sens: caspase-8 TRAIL sensitization; NB7+C8 cells + TRAIL, ATPlite viability luminescence; inhibition (viability loss, TRAIL sensitization), % at 10 µM; 360,000 tested, 1% active;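 active = compounds causing at least 50% loss of cell viability in the single-dose screen, relative to plate controls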
HSP90 inh: HSP90 refolding inhibition in rabbit reticulocyte lysate | luciferase refolding luminescence, 3 h | inhibition, % at 5.6 µM | 290,000 tested, 0.91% active;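 active = inhibition above the screen-wide mean plus 3 SD, computed separately per campaign, cut at about 16% in these data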;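 note: 0% = DMSO wells and 100% = 60 µM geldanamycin wells; inhibitors lower the luminescence because luciferase stays unfolded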
TWEAK-Fn14 inh: inhibitors of TWEAK-Fn14 interaction signaling; 360,000 tested, 2% active; inhibition, % at 10 µM; TWEAK-stimulated Fn14 reporter cells, luciferase luminescence, 8 h; AID 1159606; in the data active = inhibition above about 50%
Platelet DG rel: modulates dense granule release in human platelets | human platelet-rich plasma, SFLLRN dense granule ATP release, luminescence | inhibition, %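 (compounds screened at 7.5 µM in platelet-rich plasma)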 | 300,000 tested, 0.22% active;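 active = mean replicate score, as percent of positive control, at or above 50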
An asterisk follows results filed as active; x = no result shown. Most compounds without a hit are left out; they make up all but 3.5% or so of the library.

SMILES	TROY NFkB inh	PPC-1+TRAIL kill	C8 TRAIL sens	HSP90 inh	TWEAK-Fn14 inh	Platelet DG rel
COc1ccc(CNC(=O)C(CC(C)C)NC(=O)c2ccccc2C)cc1 (centres undefined)	-12.3	x	0.8	-2.1	12.7	-4.0
CC(C)CC1NC(=O)N(CC(=O)NC2CCCc3ccccc32)C1=O (centres undefined)	-0.1	-0.6	-11.1	-1.5	-10.1	-0.1
C[C@H](CO)N1C[C@H](C)[C@H](CN(C)S(=O)(=O)c2ccc(-n3cccn3)cc2)OCc2cnnn2CCCC1=O	11.6	x	-2.0	x	9.6	x
Nc1ccc(-c2cnc3ccccc3n2)cc1	16.7	x	-6.1	x	47.0	2.6
Cc1nc2ccccc2c(=O)n1/N=C/c1c(O)ccc2ccccc12	-5.7	33.9	7.8	-3.2	4.9	2.3
CCC(NC(=O)NNC(N)=S)(C(F)(F)F)C(F)(F)F	8.5	1.4	-17.8	3.7	-0.4	14.1
COc1ccc(/C=N/OC(=O)Nc2ccccc2OC)cc1	-69.6	29.4	52.1*	5.5	4.7	3.4
Cc1[nH]c2ccccc2c1/C=N/NC(=O)c1ccccc1	-38.3	x	14.9	-3.2	4.1	3.5
N#Cc1c(N)n(C2CCCCC2)c2nc3ccccc3nc12	71.7*	14.4	-1.0	-0.9	37.0	10.1
O=c1c2ccccc2nc(/C=C/c2cc(Br)ccc2O)n1CCCO	11.8	x	-13.2	-1.1	68.6*	4.5
CCCCn1c(N)c(N(Cc2ccccc2OC)C(=O)C(C)Oc2ccc(Cl)cc2)c(=O)[nH]c1=O (centres undefined)	-2.4	x	15.3	1.5	4.0	52.6*
CCOc1ccc(CN2CCN(Cc3ccsc3)C(CCO)C2)cc1CO (centres undefined)	3.6	16.0	-4.6	-0.8	88.5*	-3.2
O=C(N/N=C/c1ccc(O)c(O)c1)NC12CC3CC(CC(C3)C1)C2	-4.5	x	0.7	-5.0	10.9	1.2
CCCN(CC(=O)Nc1cc(C)on1)CC(=O)Nc1ccccc1C	16.8	x	-13.3	x	0.5	x
O=C(Oc1cccc(Nc2ncnc3ccccc23)c1)c1ccccc1Cl	59.4*	15.7	14.1	-1.2	82.5*	-2.8
Cc1ccccc1Nc1nnc(SCC(=O)NCc2ccco2)s1	x	14.6	-4.0	3.6	17.9	x
COc1ccc(CCNC(=O)C2COc3ccccc3O2)cc1OC (centres undefined)	11.6	x	12.2	x	92.9*	x
O=C1C(=O)c2cccnc2-c2ncccc21	65.8*	x	96.0*	x	103.5*	x
Cc1nc(C(F)(F)F)ccc1C(=O)N1CCC1(C)C(=O)NS(=O)(=O)c1ccc2c(c1)CCO2 (centres undefined)	0.1	x	-24.0	x	-9.1	x
O=C(Nc1ccc(Oc2ccc(Cl)cc2)c(Cl)c1)c1cc(I)cc(I)c1O	72.1*	x	2.3	-11.1	57.0*	0.4
CCOC(=O)C1=C(C)NC2=C(C(=O)CC(c3ccc(OC)c(OC)c3)C2)C1c1ccc(C)o1 (centres undefined)	13.4	0.6	-13.5	-3.1	11.8	x
O=C(O)c1ccc(N=Nc2c(O)[nH]c3ccc(Br)cc23)cc1	-26.4	x	-10.2	18.1*	30.2	6.3
COc1ccccc1C(=O)NS(=O)(=O)c1ccc(C)cc1	8.8	x	10.5	x	1.7	x
O=C(Nc1ccc(F)cc1)Nc1ccc(N2CCCC2)c(S(=O)(=O)Nc2ccccc2Cl)c1	23.8	7.7	24.8	-3.8	75.5*	-12.6
CC(=O)Nc1cccc(C(=O)/C=C/c2ccc(Br)cc2)c1	24.7	-0.3	20.1	3.8	66.7*	7.0
SMILES	TROY NFkB inh	PPC-1+TRAIL kill	C8 TRAIL sens	HSP90 inh	TWEAK-Fn14 inh	Platelet DG rel
Nc1ccccc1SC(CC(=O)c1ccccc1)c1ccccc1 (centres undefined)	-47.0	x	7.6	x	1.1	x
CC1(C)C(=O)OC(c2ccc([N+](=O)[O-])cc2)C(C)(C)C1=O (centres undefined)	-6.2	x	-6.9	-4.2	7.6	0.6
COc1ccc(NC(=O)C(C)N2CCN(C)CC2)cc1 (centres undefined)	4.1	x	4.0	2.8	14.0	-2.1
C=CCNC(=O)/C(C#N)=C\c1cc(Cl)c(O)c(OCC)c1	-4.0	17.2	-3.7	7.2	0.7	0.8
CN(C)CCNC=C(C(=O)Nc1ccc(Cl)cc1Cl)C(=O)Nc1ccc(Cl)cc1Cl	54.5*	9.3	22.5	-1.7	16.1	-17.9
COc1ccccc1NC(=O)C1=C(C)NC2=C(C(=O)CC(c3ccc(OC)c(OC)c3)C2)C1c1coc2ccccc2c1=O (centres undefined)	16.1	10.4	-3.3	16.2*	41.9	0.9
CCc1ccc(NC(=O)c2ccc(F)c(S(=O)(=O)N(CC)c3ccccc3)c2)cc1	9.4	5.2	23.6	-0.5	3.5	6.2
O=C(CN(c1cccc([N+](=O)[O-])c1)S(=O)(=O)c1ccccc1)NCc1ccccc1	19.6	20.5	-4.1	-2.1	19.8	57.4*
CC(=O)Nc1ccc(-c2cn3ccsc3n2)cc1	-44.4	33.6	36.4	1.1	-11.5	-7.5
CC(C)(C)c1cc(=O)[nH]c(SCc2ccccc2)n1	45.2	1.3	-8.7	2.5	12.2	-4.3
COc1ccccc1-n1nc(C)c(-c2ccccc2)c1N	8.1	0.6	-11.4	-1.7	5.2	-6.0
N#C/C(=C\c1cccs1)C(=O)Nc1nccs1	2.2	21.2	6.5	-6.6	52.9*	-1.0
CC(Nc1cccc2ccccc12)C(=O)N/N=C/c1ccc([N+](=O)[O-])cc1 (centres undefined)	44.7	22.4	6.5	3.7	100.3*	-2.1
Cc1ccc(N=Cc2c(O)c3ccccc3oc2=O)c(C)c1	54.6*	x	2.2	6.2	57.0*	3.0
O=S(=O)(Nc1cc(Sc2cccc3cccnc23)c(O)c2ccccc12)c1ccccc1	x	70.0*	x	-2.8	x	-0.8
COc1ccc(-c2noc(CNC(=O)c3ccoc3C)n2)cc1OC	12.6	x	1.1	-1.9	-8.0	-18.6
CC(C)(C)C1CCc2c(sc(NC(=O)CSc3ncn[nH]3)c2C#N)C1 (centres undefined)	-17.5	12.2	17.8	-0.2	17.7	-1.1
C#CCN(C[C@@H]1[C@@H](OC(=O)NCC2CCCCC2)[C@@H](OC(=O)NCC2CCCCC2)Cn2c(=O)ccc(=O)n21)S(=O)(=O)c1ccc(C)cc1	73.9*	x	92.8*	x	106.9*	x
CCOc1ccc(NC(=O)c2ccc3c(c2)OCCO3)cc1S(=O)(=O)N(CC)CC	-0.5	x	-0.8	x	32.8	x
O=C(C1CCC(Cn2c(=S)[nH]c3ccccc3c2=O)CC1)N1CCN(c2ccccn2)CC1 (centres undefined)	-6.5	4.4	12.0	-7.5	55.6*	0.8
Cc1sc2ncnc(N3CCC(C(=O)Nc4cc(S(C)(=O)=O)ccc4Cl)CC3)c2c1C	41.4	x	8.7	x	36.8	-1.9
COC(=O)c1ccc(NC(=O)c2cccc(N3C(=O)C4C5C=CC(C6CC56)C4C3=O)c2)cc1 (centres undefined)	54.6*	x	33.4	-0.8	85.3*	-0.3
CC1CCCN(S(=O)(=O)c2cc(C(=O)NCCc3ccc(S(N)(=O)=O)cc3)ccc2Cl)C1 (centres undefined)	38.1	x	22.8	x	33.1	x
COc1ccccc1CCC(=O)Nc1nc2ccccc2[nH]1	-48.8	16.4	34.0	-1.0	50.0*	-3.1
COC(=O)c1sc(S(=O)(=O)N2CC(C)OC(C)C2)c(C(=O)OC)c1C (centres undefined)	-18.4	x	-7.2	x	-11.5	x
CCOC(=O)c1c(C)nn(-c2ccc(NC(=O)/C=C/C(=O)O)cc2)c1C	45.1	-4.7	3.1	-3.4	60.7*	-3.5
CC1CCc2c(sc(NC(=O)CSc3ncn[nH]3)c2C#N)C1 (centres undefined)	44.6	7.5	-2.5	7.3	71.6*	12.2
Nc1c(C(=O)NCc2ccco2)c2nc3ccccc3nc2n1CCc1ccccc1	66.4*	14.2	-1.2	7.4	71.7*	4.8
